{"source": "PubChem BioAssay AID1347172", "about": "(National Center for Advancing Translational Sciences (NCATS), 2019)", "note": "Records with an inconclusive call do not appear. Calls of active or inactive are those of the source. Calls come from the whole dose curve; as a rule, active = well fitted inhibition curve with a large enough effect; inconclusive = small, poorly fitted or top-dose-only effect; inactive = flat fitted curve, though single readings scatter."}
{"test": "Secondary qRT-PCR qHTS assay for selected Zika virus inhibitors", "details": "Vero cells ZIKV infection, NS5 RNA qRT-PCR, 24 h; series mostly up to 32.6 µM; activity change, negative = inhibition: at the top concentration", "from_the_text": "Assay Submitters (PI): Avindra Nath, Ph.D., National Institute of Neurological Disorders and Stroke (NINDS), Bethesda, MD Radhakrishnan Padmanabhan, Ph.D., Georgetown University (GU), Washington D.C. Zika Virus causes congenital defects, including microcephaly and is associated with Guillain-Barre syndrome, eningoencephalitis and myelitis in infected adult. […] Using a target-based approach, we hope to establish a screening paradigm to uncover novel, cell-active NS2B-NS3 protease (Zika Virus) specific inhibitors from NCATS' collection of small molecules using qHTS. […] Four assay panel was created to identify potential Zika Virus inhibitors. Namely, (1) GU unlinked NS2B-NS3 AMC tagged protease qHTS, (2) GU unlinked NS2B-NS3 Rhodamine tagged protease qHTS, (3) NINDS linked NS2B-NS3 AMC tagged protease qHTS, (4) NINDS linked NS2B-NS3 Rhodamine tagged protease qHTS. Inhibitors of the Zika virus primary screens are confirmed using qRT-PCR secondary assays, qRT-PCR mCherry orthogonal assay, and qRT-PCR viability counterscreen. Early Translation Branch (ETB) National Center for Advancing Translational Sciences (NCATS), Rockville, MD National Institute of Health (NIH), Bethesda, Maryland\n384-well ZIKV qRT-PCR Assay: Vero cells were treated with the indicated compounds at different concentrations, infected with ZIKV (MOI=1) and incubated at 37 degrees C for 3 hours to permit virus invasion. After 3 hr, supernatant was removed, and cells were washed once to remove extracellular virus. After a further 21 hr incubation, infected cells were washed three times with cold PBS (4 degrees C). Plates were then process using the TaqmanGene Expression Cells-to-Ct Kit (ThermoFisher Scientific) following the manufactures protocol. Primers directed to the NS5 sequence (F-[…]; R-GCTCGGCCAATCAGTTCA) along with Taqman probe (FAM-[…]-BHQ; Biosearch Technologies) were used to quantify drug inhibition of viral load. Reactions were run at initial 95 degrees C for 10 min, then 40 cycles of 95 degrees C for 20 sec and 60 degrees C for 40 sec using a LightCycler 480 (Roche). Relative viral copy numbers were generated by normalizing to cells treated with vehicle."}
{"smiles": "CC(=O)OC12CC(C)C(OC(=O)c3ccccc3)C1/C=C(/C)C(OC(=O)c1ccccc1)CC(=O)C(C)(C)/C=C/C(C)C2=O", "note": "(stereo not given)", "activity change, negative = inhibition": "-8.12% [at 10.8 µM] (inactive)"}
{"smiles": "CC(=O)Nc1ccc([C@H](C)C(=O)Nc2ncc(C(C)C)s2)cc1", "activity change, negative = inhibition": "-18.6% (inactive)"}
{"smiles": "Oc1cc2ccccc2c2ccccc12", "Potency": "22.4 µM (active)"}
{"smiles": "CC1=C(C(=O)OCc2ccccc2)C(c2ccc(-c3ccccc3)cc2)NC(=O)N1CCCCCC(=O)O", "note": "(stereo not given)", "activity change, negative = inhibition": "-14% (inactive)"}
{"smiles": "CC(C)c1ccc2c(c1)c(SC(C)(C)C)c(CC(C)(C)C(=O)O)n2Cc1ccc(Cl)cc1", "Potency": "10 µM (active)"}
{"smiles": "CC(C)=CCc1c2c(c3occ(-c4ccc(O)c(O)c4)c(=O)c3c1O)C=CC(C)(C)O2", "Potency": "4.47 µM (active)"}
{"smiles": "O=C(N/N=C/c1ccc(O)c(O)c1)c1cc2ccccc2cc1O", "activity change, negative = inhibition": "-17.4% (inactive)"}
{"smiles": "O=C(O)Cn1nnc(-c2cc(N3CCC(Oc4cc(F)ccc4Br)CC3)no2)n1", "activity change, negative = inhibition": "-7.81% (inactive)"}
{"smiles": "CN(C)[C@@H]1C(=O)C(C(N)=O)=C(O)[C@@]2(O)C(=O)C3=C(O)c4c(O)cccc4C[C@H]3C[C@@H]12", "activity change, negative = inhibition": "9.04% (inactive)"}
{"smiles": "Nc1ncnc2c([C@@H]3N[C@H](CO)[C@@H](O)[C@H]3O)c[nH]c12", "activity change, negative = inhibition": "10.9% (inactive)"}
{"smiles": "CCOC(=O)c1ccc(NC(=O)CSc2nc(-c3ccc(F)cc3)cc(C(F)(F)F)c2C#N)cc1", "activity change, negative = inhibition": "-18.9% (inactive)"}
{"smiles": "CN(Cc1ccc(C(=O)O)cc1)c1ccc(OCc2c(-c3c(Cl)cccc3Cl)noc2C2CC2)nc1C(F)(F)F", "Potency": "14.1 µM (active)"}
{"smiles": "CC(C)(O)c1ccccc1CC[C@@H](SCC1(CC(=O)O)CC1)c1cccc(/C=C/c2ccc3ccc(Cl)cc3n2)c1", "activity change, negative = inhibition": "2.54% (inactive)"}
{"smiles": "O=C(O)c1ccc(-n2nc(-c3ccccc3O)nc2-c2ccccc2O)cc1", "activity change, negative = inhibition": "15.9% (inactive)"}
{"smiles": "O=C(O)c1c(Sc2ccccc2)c2cc(Cl)ccc2n1Cc1ccc(Cl)cc1", "activity change, negative = inhibition": "-24.4% (inactive)"}
{"smiles": "O=C(O)/C=C/c1ccc(-c2ccc(O)c(C34CC5CC(CC(C5)C3)C4)c2)cc1", "Potency": "10 µM (active)"}
{"smiles": "CN(CC(=O)N(Cc1ccc(C2CCCCC2)cc1)c1ccc(C(=O)O)cc1)S(=O)(=O)c1c(F)c(F)c(F)c(F)c1F", "Potency": "12.6 µM (active)"}
{"smiles": "CCOc1ccc(-c2cc(NC(=O)c3c(F)cccc3F)c(C(=O)O)s2)cc1", "activity change, negative = inhibition": "-11.2% (inactive)"}
{"smiles": "Nc1ccn([C@@H]2O[C@H](CO)[C@@H](O)C2(F)F)c(=O)n1", "activity change, negative = inhibition": "-11.6% (inactive)"}
{"smiles": "CC(C)C[C@H](C(=O)O)c1cc(-c2ccc(C(F)(F)F)cc2)cc(-c2ccc(C(F)(F)F)cc2)c1", "Potency": "12.6 µM (active)"}
{"smiles": "O=C(O)c1ccc(O)c2ncc(N3CCCN(CCc4cccc5ccccc45)CC3)cc12", "activity change, negative = inhibition": "-14.9% (inactive)"}
{"smiles": "O=C1NC(=O)/C(=C/c2ccc3c(c2)OC(F)(F)O3)S1", "activity change, negative = inhibition": "2.32% (inactive)"}
{"smiles": "CC(C)c1cccc2c(-c3ccccc3)cc(-c3ccc(-c4ccc(C(=O)O)cc4)[nH]3)nc12", "Potency": "10 µM (active)"}
{"smiles": "CC(=O)N1c2ccc(-c3ccc(C(=O)O)cc3)cc2C(Nc2ccc(Cl)cc2)CC1C", "note": "(stereo not given)", "activity change, negative = inhibition": "-8.25% (inactive)"}
{"smiles": "Cc1ccc2nc(NS(=O)(=O)c3ccc(Cl)cc3)c(Nc3ccc(C(=O)O)cc3)nc2c1", "activity change, negative = inhibition": "-7.87% (inactive)"}
{"smiles": "CC(Oc1ccccc1)C(=O)Nc1ccc(C(=O)OCc2cc(=O)n3nc(C4CC4)sc3n2)cc1", "note": "(stereo not given)", "activity change, negative = inhibition": "4.47% (inactive)"}
{"smiles": "O=C(O)CC1CCC(c2ccc(-c3ccc(Nc4ccc(C(F)(F)F)nc4)cn3)cc2)CC1", "note": "(stereo not given)", "activity change, negative = inhibition": "1.2% (inactive)"}
{"smiles": "COc1c(C)c2c(c(O)c1C/C=C(\\C)CCC(=O)O)C(=O)OC2", "activity change, negative = inhibition": "-10.2% (inactive)"}
{"smiles": "O=C(O)c1ccc(CCCc2ccc(OCCc3ccc(F)cc3)cc2)o1", "activity change, negative = inhibition": "-0.859% (inactive)"}
{"smiles": "Cc1ccc([C@@H]2CC=C(C(=O)O)[C@H](c3ccc(C(C)(C)C)cc3)N2S(=O)(=O)c2ccc(C)cc2)cc1", "activity change, negative = inhibition": "-24.8% (inactive)"}
